# TRPV1 PAM = human TRPV1 potentiation. AID 540277. hit rate 0.02% among 320,000. potentiation, % at 8.33 µM. TRPV1-expressing cells, Fluo-8 calcium influx, capsaicin EC20 potentiation. Q8NER1; in the data active = potentiation above about 80%; inconclusive = between about 30% and that limit; note: 0% is about no effect
#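 Cells expressing TRPV1 were dye-loaded with Fluo-8 and read kinetically: 10 s baseline, 3 min after compound (agonist portion), then 2 min after EC20 capsaicin (allosteric enhancer portion). Calcium-bound dye fluorescence at 480/520 nm.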
# hERG WT inh = KCNH2 (human, wildtype) channel inhibition. U2OS, BacMam KCNH2, thallium flux FluxOr; stronger effect = lower value. Q12809. activity change, % at 1.84 µM. hit rate 0.37% among 340,000. AID 720551;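 active = maximum activity change below -70%; inconclusive = maximum activity change between -70% and -50%; inactive = maximum activity change above -50%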; note: % is set by controls: 0 for no effect and ±100 for the full control effect
#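 U2OS cells were transduced with wild-type KCNH2 virus (2.03 x 10^8 / mL) for 4 h at room temperature, then cultured overnight at 37 C. Thallium flux was read with FluxOr dye. Rate constants were normalized to DMSO controls.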
# ClpP mod = qHTS Assay for Activators of ClpP; ATP-dependent Clp protease proteolytic subunit (Bacillus subtilis (strain 168)), P80244; purified B. subtilis ClpP, FRET peptide cleavage, 20 min; Potency, µM (series often up to 57.5 µM), for the others: at the highest dose activity change, negative = active; hit rate 1.9% among 340,000; active = well fitted falling curve with a large enough effect; inconclusive = small, poorly fitted or top-dose-only effect; inactive = no such curve, though single readings can be large or run the other way; note: potency is the fitted concentration of half-maximal effect; the source files actives as falling curves though it sought activators and does not explain the sign; nearly all actives have a fitted effect of over 65% in size
# Target sequence (P80244 whole entry, looked up): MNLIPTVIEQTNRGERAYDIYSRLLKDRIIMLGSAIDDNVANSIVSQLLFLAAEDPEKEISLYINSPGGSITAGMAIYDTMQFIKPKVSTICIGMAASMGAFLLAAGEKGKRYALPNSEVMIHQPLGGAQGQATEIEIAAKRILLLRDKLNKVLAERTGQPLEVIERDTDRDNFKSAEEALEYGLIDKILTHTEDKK
#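 ClpP 10 microg/mL final, pH 8 Tris/KCl buffer with BSA, glycerol, Tween-20; compound pinned in; FRET-FV substrate; RT 20 min; Ex320/Em430; ΔFRET vs ADEP 5.8 microM, DMSO, no enzyme.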
# p53 reactivator = mutant p53 re-activation in reporter cells; H1299 p53-A138V BP100-luciferase reporter, luminescence, 24 h; Potency, µM (series often up to 92.2 µM), inactives show top-dose activity change, positive = activation, actives largely listed as activators; hit rate 0.063% among 320,000; AID 504706; active = well fitted activation curve with a large enough effect; inconclusive = small, poorly fitted or top-dose-only effect; inactive = no such curve, though single readings can be large or run the other way; note: potency is the fitted concentration of half-maximal effect; % of control where 0% means no effect; nearly all actives have a fitted effect of over 45% in size
#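 p53-null H1299 cells stably carrying temperature-sensitive p53-A138V and a BP100-luciferase reporter were pinned with compounds (4-point, 1:5 series) and held 24 hrs at 37 deg C. Luminescence was read 10 min after detection reagent.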
# TRPV1 agonist = activates the human vanilloid receptor TRPV1 | TRPV1-expressing cells, Fluo-8 calcium influx, agonist mode | activation, % at 8.33 µM | hit rate 0.19% among 320,000; in the data active = activation above about 80%; inconclusive = between about 30% and that limit; note: 0% is about no effect
#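 Cells expressing TRPV1 were dye-loaded with Fluo-8 and read kinetically: 10 s baseline, 3 min after compound (agonist portion), then 2 min after EC20 capsaicin (allosteric enhancer portion). Calcium-bound dye fluorescence at 480/520 nm.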
# KCNH2 3.1 inh = inhibitors of human KCNH2 3.1 potassium channel isoform; U2OS KCNH2 3.1, thallium flux FluxOr; stronger effect = lower value; activity change, % (tested at about 1.8 µM); hit rate 0.95% among 340,000;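 active = maximum activity change below -70%; inconclusive = maximum activity change from -70% to -50%; inactive = maximum activity change above -50%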;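 note: thallium influx rate constant from kinetic fluorescence after stimulation buffer; % is set by controls: 0 for no effect and ±100 for the full control effect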
#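 Channel expression came from 3.1 mutant virus (1.77 x 10^8 /mL) applied to suspended U2OS cells for 4 h. Flux was tracked with FluxOr dye plus Red40 quencher, and kinetic rate constants normalized to controls.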
# * = called active by the depositor; ? = inconclusive; . = not tested or not shown. In the library only some 2.6% were active in any assay of this set; here they are far more common.
SMILES,TRPV1 PAM,hERG WT inh,ClpP mod,p53 reactivator,TRPV1 agonist,KCNH2 3.1 inh
CC(C)CCn1c(Oc2ccccc2F)nc2c1c(=O)n(C)c(=O)n2C,.,.,0%,.,.,.
O=C(NCc1ccc(F)cc1)Nc1ccc(Cl)cc1,-11,-3,-1%,-6%,80*,-4
Cc1ccc(/C(=N\O)c2oc3c(C)c4oc(=O)cc(C)c4cc3c2C)cc1,-33,-2,25µM*,14%,0,-24
CCOC(=O)c1cc(-c2ccc(C)cc2)nc2nc(SC)[nH]c(=O)c12,3,-1,14µM*,2%,1,-6
CCN1C(=O)C(CC(=O)Nc2ccc(OC)cc2)N(CCCN2CCN(c3ccc(F)cc3)CC2)C1=S (configuration not stated),-4,-76*,1%,-4%,7,-83*
C[C@@H]1CN([C@@H](C)CO)C(=O)c2cc(NC(=O)C3CC3)ccc2O[C@@H]1CN(C)C(=O)NC1CCCCC1,.,-3,-6%,-3%,.,-100*
Cc1ccc(C(=O)Nc2ccc(SC(F)F)cc2)s1,-13,4,.,29%,86*,-2
CCCCc1nc(Cl)c(C#N)c2c1CSC(C)(C)C2,-6,.,-1%,3%,19,-21
CCCCC(=O)Nc1ccccc1C(=O)OCC(=O)c1ccc2c(c1)OCCO2,1,-13,-27%,45µM*,18,-43
CCCCCOc1ccc(C(=O)OCC(=O)Nc2cc(C)on2)cc1,-3,6,18µM*,2%,2,0
CCOc1ccc(C(=O)Nc2ccc(-c3cc4ccccc4oc3=O)cc2)cc1Br,.,.,5%,.,.,.
CCc1ccc(NC(=O)c2sc3nc(C)nc(N4CCN(c5ccccn5)CC4)c3c2C)cc1,2,-9,.,4%,2,?
CCOC(=O)[C@]12CCC=C1N(Cc1cccc3ccccc13)C(=O)[C@H](CC(=O)N1CCSCC1)C2,.,.,-4%,.,.,.
CCCCCCN1C2=NCCCN2c2ccccc21,.,4,1%,-2%,.,-80*
CC1(c2nnnn2C2CCCC2)CCC(=O)N1c1ccc2c(c1)OCCO2 (configuration not stated),.,.,-3%,.,.,.
O=C(CN1C(=O)c2cccnc2Oc2ccc(Cl)cc21)Nc1cccc(C(F)(F)F)c1,.,.,-4%,.,.,.
CCCn1ncc(CN2CCC(n3nccc3NC(=O)c3ccccc3OC)CC2)c1C,7,?,2%,4%,0,-95*
Cn1cc(CN2CCC(n3nccc3NC(=O)c3ccccc3Cl)CC2)cn1,-10,25,0%,-2%,-2,-18
COc1ccc(C2(OC)Oc3cc(OC)ccc3C(=O)C2(O)OC)cc1 (configuration not stated),.,-11,32µM*,.,.,-10
O=C(CSc1nnc(-c2ccco2)n1-c1ccccc1)NCC1CCCO1 (configuration not stated),9,-8,32µM*,4%,-2,1
Cc1ccc2nc(-c3cccs3)c(Nc3c(C)cccc3C)n2c1,.,.,28µM*,.,.,.
COc1ccc2[nH]c(C(=O)N3CCC(n4nccc4NC(=O)C4CC4)CC3)c(C)c2c1,5,-2,-13%,2%,2,0
CCN1CCN(CCCNC(=O)c2cc3c(=O)[nH]c4ccccc4c3s2)CC1,0,-1,8.9µM*,-3%,-2,9
CCOC(=O)C1(Cc2cccc(Cl)c2)CCCN(C(=O)c2cnn(CC)c2)C1 (configuration not stated),-18,0,32µM*,.,29,-1
CCCc1cc(=O)oc2cc(OCC(=O)NCc3ccccn3)ccc12,23,-10,5%,8%,-2,9
Cc1ccc(Cl)cc1N1CCN(C(=O)CSc2cc(=O)n(C)c3ccccc23)CC1,.,.,-27%,.,.,.

# Compound activity: PubChem BioAssay, National Center for Advancing Translational Sciences (NCATS)
